# From article PMC5540273 (PLoS ONE, 2017)
# Like-named read-outs stand apart in the source and are kept apart here.
# Key:
# STK16 = conditions: concentration: 1 μM, replicates: in singlicate; n = 1
# STK33 = conditions: concentration: 1 μM, replicates: in singlicate; n = 1
# STK35 = conditions: concentration: 1 μM, replicates: in singlicate; n = 1
# STK36 = conditions: concentration: 1 μM, replicates: in singlicate; n = 1
# STK39 = conditions: concentration: 1 μM, replicates: in singlicate; n = 1
# SYK = conditions: concentration: 1 μM, replicates: in singlicate; n = 1
# SgK110 = conditions: concentration: 1 μM, replicates: in singlicate; n = 1
# TAK1 = test system: T1, TAK1; conditions: concentration: 1 μM, replicates: in singlicate; n = 1
# T1 construct: gene MAP3K7
# TAOK1 = conditions: concentration: 1 μM, replicates: in singlicate; n = 1
# TAOK2 = conditions: concentration: 1 μM, replicates: in singlicate; n = 1
# TAOK3 = conditions: concentration: 1 μM, replicates: in singlicate; n = 1
# TBK1 = conditions: concentration: 1 μM, replicates: in singlicate; n = 1
# TEC = conditions: concentration: 1 μM, replicates: in singlicate; n = 1
# TESK1 = conditions: concentration: 1 μM, replicates: in singlicate; n = 1
# TGFBR1 = conditions: n = 1
# TGFBR2 = conditions: concentration: 1 μM, replicates: in singlicate; n = 1
# TIE1 = conditions: concentration: 1 μM, replicates: in singlicate; n = 1
# TIE2 = test system: T2, TIE2; conditions: concentration: 1 μM, replicates: in singlicate; n = 1
# T2 construct: gene TEK
# TLK1 = conditions: concentration: 1 μM, replicates: in singlicate; n = 1
# TLK2 = conditions: concentration: 1 μM, replicates: in singlicate; n = 1
# [1] = concentration: 1 μM, replicates: in singlicate
# 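Note: KINOMEscan kinase panel screen.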
compound,measurement,setting,value
COC(=O)c1c(-c2ccccc2)c2cc(OC)ccc2c(=O)n1Cc1ccccc1,%Inh,STK16,3%
same,%Inh,STK33,0%
same,%Inh,STK35,3%
same,%Inh,STK36,11%
same,%Inh,STK39,0%
same,%Inh,SYK,0%
same,%Inh,SgK110,0%
same,%Inh,TAK1,19%
same,%Inh,TAOK1,0%
same,%Inh,TAOK2,0%
same,%Inh,TAOK3,0%
same,%Inh,TBK1,0%
same,%Inh,TEC,14%
same,%Inh,TESK1,20%
same,%Inh,TGFBR1; [1],17%
same,%Inh,TGFBR2,0%
same,%Inh,TIE1,3%
same,%Inh,TIE2,0%
same,%Inh,TLK1,23%
same,%Inh,TLK2,0%
COc1cc2nccc(Nc3ccc(NC(=O)c4ccc(C)cc4)c(O)c3)c2cc1OC.Cl [GW440132],%Inh,STK16,0%
same,%Inh,STK33,7%
same,%Inh,STK35,0%
same,%Inh,STK36,0%
same,%Inh,STK39,0%
same,%Inh,SYK,38%
same,%Inh,SgK110,0%
same,%Inh,TAK1,0%
same,%Inh,TAOK1,0%
same,%Inh,TAOK2,0%
same,%Inh,TAOK3,0%
same,%Inh,TBK1,0%
same,%Inh,TEC,3%
same,%Inh,TESK1,25%
same,%Inh,TGFBR1; [1],0%
same,%Inh,TGFBR2,0%
same,%Inh,TIE1,6%
same,%Inh,TIE2,0%
same,%Inh,TLK1,0%
same,%Inh,TLK2,0%
Cc1cccc(-c2nc(C)cc(Nc3ccncc3)n2)n1 [GSK257997],%Inh,STK16,2%
same,%Inh,STK33,0%
same,%Inh,STK35,0%
same,%Inh,STK36,0%
same,%Inh,STK39,0%
same,%Inh,SYK,34%
same,%Inh,SgK110,0%
same,%Inh,TAK1,24%
same,%Inh,TAOK1,0%
same,%Inh,TAOK2,0%
same,%Inh,TAOK3,0%
same,%Inh,TBK1,15%
same,%Inh,TEC,0%
same,%Inh,TESK1,15%
same,%Inh,TGFBR1; 1 µM,100%
same,%Inh,TGFBR2,4%
same,%Inh,TIE1,0%
same,%Inh,TIE2,8%
same,%Inh,TLK1,8%
same,%Inh,TLK2,0%
Cc1cc(N2Cc3ccccc3C2)nc(Nc2ccc(S(=O)(=O)N3CCOCC3)cc2)n1.Cl [GSK1669917],%Inh,STK16,0%
same,%Inh,STK33,0%
same,%Inh,STK35,0%
same,%Inh,STK36,4%
same,%Inh,STK39,0%
same,%Inh,SYK,35%
same,%Inh,SgK110,0%
same,%Inh,TAK1,0%
same,%Inh,TAOK1,0%
same,%Inh,TAOK2,0%
same,%Inh,TAOK3,0%
same,%Inh,TBK1,30%
same,%Inh,TEC,0%
same,%Inh,TESK1,12%
same,%Inh,TGFBR1; [1],0%
same,%Inh,TGFBR2,0%
same,%Inh,TIE1,0%
same,%Inh,TIE2,0%
same,%Inh,TLK1,2%
same,%Inh,TLK2,0%
COc1ccc(Nc2nccc(-c3cccc(NC(=O)c4cc5cc(F)ccc5[nH]4)c3)n2)cc1 [GSK1229782],%Inh,STK16,22%
same,%Inh,STK33,5%
same,%Inh,STK35,0%
same,%Inh,STK36,0%
same,%Inh,STK39,4%
same,%Inh,SYK,49%
same,%Inh,SgK110,0%
same,%Inh,TAK1,64%
same,%Inh,TAOK1,2%
same,%Inh,TAOK2,0%
same,%Inh,TAOK3,0%
same,%Inh,TBK1,24%
same,%Inh,TEC,19%
same,%Inh,TESK1,34%
same,%Inh,TGFBR1; [1],17%
same,%Inh,TGFBR2,10%
same,%Inh,TIE1,0%
same,%Inh,TIE2,17%
same,%Inh,TLK1,4%
same,%Inh,TLK2,0%
COc1cc(Nc2nccc(N3CCC(NC(=O)Nc4cc(C)ccc4C)C3)n2)cc(OC)c1OC (centres unmarked) [GSK1379762],%Inh,STK16,57%
same,%Inh,STK33,3%
same,%Inh,STK35,3%
same,%Inh,STK36,0%
same,%Inh,STK39,16%
same,%Inh,SYK,0%
same,%Inh,SgK110,0%
same,%Inh,TAK1,0%
same,%Inh,TAOK1,0%
same,%Inh,TAOK2,0%
same,%Inh,TAOK3,0%
same,%Inh,TBK1,18%
same,%Inh,TEC,14%
same,%Inh,TESK1,0%
same,%Inh,TGFBR1; [1],8%
same,%Inh,TGFBR2,0%
same,%Inh,TIE1,49%
same,%Inh,TIE2,2%
same,%Inh,TLK1,0%
same,%Inh,TLK2,0%
O=C(Nc1ccccc1)Nc1cccc(Oc2ccc3nccn3n2)c1,%Inh,STK16,0%
same,%Inh,STK33,1%
same,%Inh,STK35,11%
same,%Inh,STK36,0%
same,%Inh,STK39,0%
same,%Inh,SYK,12%
same,%Inh,SgK110,40%
same,%Inh,TAK1,0%
same,%Inh,TAOK1,0%
same,%Inh,TAOK2,0%
same,%Inh,TAOK3,0%
same,%Inh,TBK1,10%
same,%Inh,TEC,0%
same,%Inh,TESK1,0%
same,%Inh,TGFBR1; [1],5%
same,%Inh,TGFBR2,9%
same,%Inh,TIE1,0%
same,%Inh,TIE2,92.4%
same,%Inh,TLK1,17%
same,%Inh,TLK2,0%
